# Data taken from the antibiotic and cytotoxicity screens of Wong et al. (2023).
# The whole screen tested about 39,000 compounds, of which about 1,500 (3.8%) were called active. The full list was thinned out, with actives kept by preference.
# Tested on: HSkMC (human skeletal muscle cells)
# Assay: cytotoxicity call (relative viability < 0.9)
# Conditions: 10 µM
row,SMILES,cytotoxicity call
1,COC1C=COC2(C)Oc3c(C)c(O)c4c(O)c(c(C=NN5CCN(C6CCCC6)CC5)c(O)c4c3C2=O)NC(=O)C(C)=CC=CC(C)C(O)C(C)C(O)C(C)C(OC(C)=O)C1C (centres undefined),inactive
2,O=C1CCNc2cc3ccccc3cc21,active
3,COc1ccc2c3c(n(c2c1)C)[C@@H](CO)N(C[C@]13CN(Cc2cccc(c2)F)C1)C(=O)C1CCOCC1,active
4,CCCNC(=O)c1cc2c(c(-c3cccc(-c4cc5ccccc5o4)c3)n1)[C@H](CCO)N(C(=O)NC(C)C)C2,inactive
5,COc1ccc2c3c(n(c2c1)C)[C@@H](CO)N(C[C@]13CCN(CC1)S(=O)(=O)C)C(=O)CN(C)C,inactive
6,CCOC(=O)C1CCN(c2cn[nH]c(=O)n2)CC1,inactive
7,C[C@@H]1CN([C@H](C)CO)C(=O)Cc2cc(NC(=O)Nc3ccc(C(F)(F)F)cc3)ccc2O[C@@H]1CN(C)C(=O)Nc1ccc(C(F)(F)F)cc1,active
8,COc1ccc(S(=O)(=O)Nc2ccc3c(c2)CC(=O)N([C@@H](C)CO)C[C@@H](C)[C@H](CN(C)Cc2ccc(-c4ccccc4)cc2)O3)cc1,inactive
9,C[C@@H]1CCCCO[C@@H](CN(C)C(=O)Nc2ccccc2)[C@@H](C)CN([C@H](C)CO)C(=O)c2cc(NC(=O)c3ccccc3)ccc2O1,inactive
10,C[C@@H]1CN([C@H](C)CO)C(=O)Cc2cc(NS(=O)(=O)c3ccc(Cl)cc3)ccc2O[C@@H]1CN(C)Cc1ccc(Oc2ccccc2)cc1,active
11,O=C(C[C@@H]1CC[C@@H]2[C@H](COC[C@H](O)CN2S(=O)(=O)c2ccccc2)O1)NCc1ccncn1,inactive
12,Cc1noc(C)c1S(=O)(=O)N(C)C[C@H]1OCCCC[C@@H](C)Oc2ccc(NC(=O)Nc3ccccc3)cc2C(=O)N([C@@H](C)CO)C[C@@H]1C,inactive
13,NC(=O)NC(=O)C[n+]1ccc(/C=N/O)cc1,inactive
14,NC1CCN(C(=O)N2CCCC2)CC1,inactive
15,COc1ccc(CN(C)C[C@H]2OCCCC[C@@H](C)Oc3ccc(NC(=O)Nc4ccc(C(F)(F)F)cc4)cc3C(=O)N([C@@H](C)CO)C[C@H]2C)cc1,active
16,C[C@@H]1CN([C@H](C)CO)C(=O)c2cc(C#Cc3ccccc3F)cnc2O[C@@H]1CN(C)C(=O)Cc1ccncc1,inactive
17,Cc1cccc(Oc2ccc(NC(=O)C3CCC(C)CC3)cc2)c1 (centres undefined),inactive
18,CC(C)c1c(O)ccc2c1CCC1C(C)(C)C(=O)CCC21C (centres undefined),inactive
19,COc1c(O)cc2oc3cc(O)c(CC=C(C)C)c(O)c3c(=O)c2c1CC=C(C)C [alpha-MANGOSTIN ],active
20,O=C(C[C@@H]1CC[C@H]2[C@@H](COC[C@H](O)CN2Cc2ccccc2F)O1)N[C@H]1CCN(Cc2ccccc2)C1,inactive
21,C[C@@H]1CN([C@@H](C)CO)C(=O)Cc2cc(NC(=O)Nc3ccc(F)cc3)ccc2O[C@@H]1CN(C)Cc1ccc(Cl)c(Cl)c1,active
22,NCC1(c2cccs2)CCCC1,inactive
23,C[C@@H]1CCCCO[C@@H](CN(C)CC2CCCCC2)[C@H](C)CN([C@H](C)CO)C(=O)c2cc(NC(=O)CCC(F)(F)F)ccc2O1,inactive
24,C[C@H](CO)N1C[C@H](C)[C@H](CN(C)CC2CCOCC2)Oc2ncc(C#CCc3ccccc3)cc2C1=O,inactive
25,C[C@@H]1CN([C@H](C)CO)C(=O)c2cc(NC(=O)C3CCCCC3)ccc2O[C@@H](C)CCCCO[C@@H]1CN(C)C(=O)Nc1cccc2ccccc12,active

row,SMILES,cytotoxicity call
1,CCN1C(=O)CN(CC(=O)O)C1=O,inactive
2,C[C@@H]1CN([C@H](C)CO)S(=O)(=O)c2ccc(/C=C/c3ccccc3)cc2O[C@H]1CN(C)C(=O)Nc1cc(F)ccc1F,active
3,C[C@H](CO)N1C[C@H](C)[C@H](CN(C)C(=O)Nc2ccc(C(F)(F)F)cc2)OCCCC[C@H](C)Oc2ccc(NC(=O)Nc3ccc(C(F)(F)F)cc3)cc2C1=O,active
4,O=C(N[C@@H](c1ccc(-c2ccccc2)cc1)c1cnccn1)C1CCN(Cc2cccc(C(F)(F)F)c2)CC1,inactive
5,COc1ccc(C#Cc2ccc([C@H]3[C@@H](CO)N4CCCCN(S(=O)(=O)c5cn(C)cn5)C[C@@H]34)cc2)cc1,inactive
6,C[C@@H]1CN([C@@H](C)CO)C(=O)Cc2cc(NC(=O)Cc3ccccc3)ccc2O[C@@H]1CN(C)Cc1ccc(C(F)(F)F)cc1,active
7,C[C@H]1CN([C@@H](C)CO)C(=O)Cc2cc(NS(=O)(=O)c3ccc(F)cc3)ccc2O[C@@H]1CN(C)Cc1ccc(Oc2ccccc2)cc1,inactive
8,C[C@@H]1CN([C@@H](C)CO)C(=O)Cc2cc(NC(=O)Cn3cnnn3)ccc2O[C@H]1CN(C)S(=O)(=O)c1cn(C)cn1,inactive
9,C[C@@H]1CN([C@H](C)CO)C(=O)c2cc(NC(=O)NC3CCCCC3)ccc2O[C@@H](C)CCCCO[C@H]1CN(C)C(=O)NC1CCCCC1,inactive
10,COc1ccc(S(=O)(=O)N(C)C[C@H]2Oc3ccc(NC(=O)CCCN(C)C)cc3CC(=O)N([C@@H](C)CO)C[C@@H]2C)cc1,inactive
11,C[C@@H]1CCCCO[C@H](CN(C)CC2CCCCC2)[C@H](C)CN([C@H](C)CO)C(=O)c2cc(NC(=O)Nc3cccc4ccccc34)ccc2O1,active
12,C[C@@H]1CN([C@@H](C)CO)C(=O)c2cc(NC(=O)CCCCCC(=O)Nc3ccccc3N)ccc2O[C@@H]1CN(C)Cc1ccc(-c2ccccc2)cc1,inactive
13,C[C@H]1CCCCO[C@H](CN(C)C(=O)Nc2cccc3ccccc23)[C@@H](C)CN([C@@H](C)CO)C(=O)c2cc(NS(=O)(=O)c3ccc(Cl)cc3)ccc2O1,inactive
14,CC12CC3(C)CC(C)(C1)CC(C/N=C/c1ccc(O)cc1)(C2)C3,inactive
15,C=CC[C@H](CC(=O)N(CCO)Cc1ccccc1)C(=O)N[C@@H](COC(=O)[C@@H](CC=C)CC(=O)OC(C)(C)C)Cc1c[nH]c2ccccc12,inactive
16,C[C@@H]1CCCCO[C@@H](CN(C)C(=O)c2ccccc2)[C@@H](C)CN([C@H](C)CO)C(=O)c2cc(NC(=O)Cc3ccccc3)ccc2O1,inactive
17,C[C@H](N)C(=O)N1CCc2ccccc2C1,inactive
18,C[C@H]1CN([C@@H](C)CO)S(=O)(=O)c2ccc(C#CC3(O)CCCC3)cc2O[C@@H]1CN(C)C(=O)Cc1ccncc1,inactive
19,C[C@@H]1CN([C@H](C)CO)C(=O)c2cc(NS(=O)(=O)c3cccs3)ccc2O[C@@H]1CN(C)Cc1ccc(-c2ccccc2)cc1,active
20,C[C@@H](O)C#Cc1ccc2c(c1)O[C@@H](CN(C)C(=O)C1CCCCC1)[C@@H](C)CN([C@@H](C)CO)S2(=O)=O,inactive
21,COc1ccc(NC(=O)Nc2cccc3c2O[C@@H](CN(C)S(C)(=O)=O)[C@@H](C)CN([C@H](C)CO)C3=O)cc1,inactive
22,C[C@@H]1CCCCO[C@@H](CN(C)C(=O)Cc2ccccc2)[C@@H](C)CN([C@@H](C)CO)C(=O)c2cc(NS(=O)(=O)c3ccc(Cl)cc3)ccc2O1,inactive
23,C[C@@H]1CN([C@H](C)CO)C(=O)c2cc(NS(=O)(=O)c3ccccc3)ccc2O[C@@H]1CN(C)S(C)(=O)=O,inactive
24,COc1ccc2c3c(n(c2c1)C)[C@@H](CO)N(C[C@]13CN(C1)S(=O)(=O)c1cn(cn1)C)C(=O)Nc1ccc(cc1)F,inactive
25,C[C@H]1CN([C@@H](C)CO)C(=O)c2cc(NC(=O)Nc3ccc(F)cc3)ccc2O[C@@H]1CN(C)Cc1ccc(Cl)c(Cl)c1,inactive

row,SMILES,cytotoxicity call
1,COc1ccc(S(=O)(=O)N(C)C[C@@H]2Oc3c(NC(=O)c4ccncc4)cccc3C(=O)N([C@H](C)CO)C[C@@H]2C)cc1,inactive
2,Cc1noc(C)c1NC(=O)Nc1ccc2c(c1)CC(=O)N([C@@H](C)CO)C[C@H](C)[C@H](CN(C)S(=O)(=O)c1cn(C)cn1)O2,inactive
3,C[C@H](CO)N1C[C@H](C)[C@@H](CN(C)S(=O)(=O)c2ccc(F)cc2)Oc2ccc(NC(=O)C3CC3)cc2CC1=O,inactive
4,CC(C)(C)[S@@](=O)N1Cc2cc(C(=O)NCc3ccc4c(c3)OCO4)nc(CCNS(=O)(=O)c3ccccc3)c2[C@H]1CCO,inactive
5,C[C@@H]1CN([C@H](C)CO)C(=O)c2cccc(NC(=O)Nc3cccc4ccccc34)c2O[C@H]1CN(C)C(=O)Nc1ccccc1,inactive
6,CC[C@@H](C)N1C(=O)CC[C@H]1C(=O)O,inactive
7,Cc1ccc(S(=O)(=O)N(C)C[C@H]2OCCCC[C@@H](C)Oc3ccc(NC(=O)Nc4ccc(F)cc4)cc3C(=O)N([C@@H](C)CO)C[C@H]2C)cc1,inactive
8,C[C@@H]1CN([C@H](C)CO)S(=O)(=O)c2ccc(-c3cccnc3)cc2O[C@H]1CN(C)C(=O)c1cccc(F)c1,inactive
9,Cc1noc(C)c1NC(=O)N(C)C[C@@H]1Oc2ccc(NC(=O)Cn3cnnn3)cc2CC(=O)N([C@@H](C)CO)C[C@H]1C,inactive
10,COc1ccc([Si](C)(C)[C@@H]2[C@@H](CC(=O)N(CCO)Cc3ccccc3)O[C@]3(C(=O)N(C)c4c(Br)cc(C)cc43)[C@H]2C)cc1,inactive
11,C[C@H](CO)N1C[C@H](C)[C@H](CN(C)CC2CC2)Oc2ccc(NS(=O)(=O)c3cccs3)cc2C1=O,inactive
12,CC(C)NC(=O)N(C)C[C@H]1Oc2c(NS(=O)(=O)c3ccc(Cl)cc3)cccc2C(=O)N([C@@H](C)CO)C[C@@H]1C,inactive
13,Cl.Cl.N=C(NCCCCCCNC(=N)NC(=N)Nc1ccc(Cl)cc1)NC(=N)Nc1ccc(Cl)cc1,active
14,COC(=O)CCCCCCC(=O)Nc1ccc([C@H]2O[C@@H](CSc3nc(-c4ccccc4)c(-c4ccccc4)o3)C[C@H](c3ccc([N+](=O)[O-])cc3)O2)cc1,inactive
15,COc1ccc2c3c([nH]c2c1)[C@H](CO)N(Cc1ccc(cc1)Cl)C[C@]13CCN(CCc2ccccc2)CC1,inactive
16,CC(C)NC(=O)Nc1ccc2c(c1)CC(=O)N([C@@H](C)CO)C[C@H](C)[C@H](CN(C)Cc1ccc3c(c1)OCO3)O2,inactive
17,C[C@H](CO)N1C[C@H](C)[C@H](CN(C)Cc2ccc(F)cc2)Oc2ncc(C#Cc3cccnc3)cc2C1=O,inactive
18,C[C@H](CO)N1C[C@H](C)[C@H](CN(C)Cc2ccc(C(F)(F)F)cc2)OCCCC[C@H](C)Oc2ccc(NS(C)(=O)=O)cc2C1=O,inactive
19,CCCN(C)C[C@H]1OCCCC[C@H](C)Oc2ccc(NC(=O)Nc3ccc(C(F)(F)F)cc3)cc2C(=O)N([C@@H](C)CO)C[C@H]1C,inactive
20,C[C@@H]1CN([C@@H](C)CO)C(=O)c2cccc(NC(=O)Nc3ccc(C(F)(F)F)cc3)c2O[C@@H]1CN(C)CC1CCCCC1,inactive
21,COc1ccc(CN(C)C[C@@H]2Oc3ccc(NC(=O)Nc4ccc(C(F)(F)F)cc4)cc3C(=O)N([C@@H](C)CO)C[C@@H]2C)cc1,active
22,CO[C@@H]1[C@H](O[P@@](=O)(OC[C@H]2O[C@@H](n3cnc4c(N)ncnc43)C[C@@H]2O)SCOC(=O)OC(C)C)[C@@H](CO)O[C@H]1n1ccc(=O)[nH]c1=O,inactive
23,C[C@@H]1CCCCO[C@@H](CN(C)C(=O)CCC(F)(F)F)[C@H](C)CN([C@H](C)CO)C(=O)c2cc(NC(=O)c3ccccc3)ccc2O1,inactive
24,C[C@H](CO)N1C[C@H](C)[C@@H](CN(C)Cc2ccccc2C(F)(F)F)OCc2ccccc2-c2c(n(C)c3ccccc23)C1=O,active
